# The list is not random: actives were taken first. Their share in the collection is about 6.2%.
# HT1080NT lethal – kills 2HG-producing HT-1080-NT fibrosarcoma cells; HT-1080-NT fibrosarcoma viability, CellTiter-Glo ATP luminescence, 48 h; Potency, µM (highest dose often 46.1 µM), inactives show at the highest dose activity, negative = less viability, hits mostly cytotoxic; hit rate 1.6% among 360,000;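 further: NT is the 2HG producing partner of a matched IDH1 knockdown line; 0% = DMSO-treated cells and -100% = media-only wells without cells; nearly all actives have a fitted effect of over 55% in size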
#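 Viability of the 2HG-overproducing fibrosarcoma line after 48 hours of compound exposure at 37 degrees C was determined by luminescence with CellTiter-Glo, and concentration-effect curves were then fitted and categorized.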
# S2 tox – cell viability loss in ATXN counter-screen; S2 cells (HEK-293 line with an ATXN2-luciferase reporter) viability, CellTiter-Fluor protease fluorescence, 24 h; Potency, µM (doses to about 56.7 µM), hits mostly cytotoxic; hit rate 0.49% among 400,000; AID 651635; further: nearly all actives have a fitted effect of over 40% in size
# ATXN2 expr inh – inhibitors of ATXN2 expression | HEK-293 ATXN2-luciferase reporter, luminescence, 24 h | hit rate 0.72% among 360,000 | Potency, µM (titrated, usually from 57 µM), for inactives: at the highest dose activity change, negative = inhibition, most hits filed as inhibitors; further: on the % scale 0 is the no-effect control and ±100 the full control effect; nearly all actives have a fitted effect of over 55% in size
#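 ATXN2-luciferase reporter cells (luciferase flanked by upstream and downstream ATXN2 gene portions) were treated 24 h at 37 °C with compounds at up to 57 uM. SteadyGlo luminescence gave expression; GF-AFC fluorescence gave viability.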
# KB-3-1 tox – kills parental KB-3-1 adenocarcinoma cells. Potency, µM (doses to about 46.1 µM), actives largely listed as cytotoxic. hit rate 1.4% among 400,000. KB-3-1 viability, CellTiter-Glo ATP luminescence, 72 h; further: on the % scale 0 is the no-effect control and ±100 the full control effect; nearly all actives have a fitted effect of over 60% in size
#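 72 h, 37 °C compound treatment of KB-3-1 parental cells; CellTiter-Glo added, 10 min, luminescence read. Data corrected against DMSO-only plates and normalized before curve fitting.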
# HT1080 IDH1KD tx – kills HT-1080 cells with IDH1 knockdown. HT-1080 IDH1 knockdown viability, ATP luminescence, 48 h. Potency, µM (top dose mostly 46.1 µM), for the others: at the highest dose activity, negative = toxicity, usual class: cytotoxic. hit rate 2% among 360,000;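 further: 0% = DMSO wells and -100% = cell-free medium wells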
#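 % activity derives from luminescence (CellTiter-Glo), normalised to DMSO and no-cell wells. HT-1080-IDH1KD cells, 750/well, had 48 h compound exposure at 37 °C.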
# KB-V1 cytotox – KB-V1 MDR subline cytotoxicity | Potency, µM (doses to about 46.1 µM), actives largely listed as cytotoxic | hit rate 3.4% among 400,000 | KB-V1 MDR cells viability, CellTiter-Glo, 72 h; further: on the % scale 0 is the no-effect control and ±100 the full control effect; nearly all actives have a fitted effect of over 60% in size
#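 KB-V1 cells (P-gp-expressing MDR subline of KB-3-1) in phenol-red-free DMEM with 10% FBS were exposed to library compounds over a concentration series for 72 h at 37 degrees C. Viability read by CellTiter-Glo luminescence; concentration-effect curves fitted after normalization.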
# Active calls of the source: *; i = inactive; ? = inconclusive; . = not tested or not shown. The call rests on the fitted dose curve; in most records, active means well fitted curve in the direction sought with a large enough effect; inconclusive means small, poorly fitted or top-dose-only effect, or another doubt; inactive means no such curve, though single readings can be large; an effect the other way counts as inactive or inconclusive. Potency means the concentration at half of the fitted maximal effect.
SMILES,HT1080NT lethal,S2 tox,ATXN2 expr inh,KB-3-1 tox,HT1080 IDH1KD tx,KB-V1 cytotox
COc1ccc(OC)c(C2=CC(=O)C[C@H](c3ccc4c(c3)OCO4)C2)c1,?,i,-20%,10µM*,?,?
COc1ccc(/C=C/c2nc3ccccc3n2Cc2ccccc2OC)cc1,16µM*,i,-21%,?,16µM*,?
CCN(CC)CCOc1cccc(C(C)C)c1,24%,i,0%,i,16%,i
C=C(C)COc1ccc(-c2[nH]ncc2Oc2ccc(OC)cc2)c(O)c1,?,i,5%,?,?,i
Cc1cc(Cl)ccc1NC(=O)CN1C(=O)NC2(CCCC2)C1=O,-6%,i,21%,?,4%,i
C#CCNC(=O)C[C@@H]1C[C@@]2(C(=O)OC)CC(C)(C)CC=C2N(Cc2cccc3ccccc23)C1=O,?,.,.,?,?,23µM*
Nc1nc(Cl)nc2c1ncn2[C@@H]1O[C@H](CO)[C@@H](O)[C@H]1O,18µM*,i,-3%,?,?,16µM*
Cc1cccnc1C(NC(=O)C1CCN(Cc2cn(C)c3ccccc23)CC1)c1ccc(Cl)cc1 (centres undefined),12µM*,?,?,?,?,?
C=CCN=C1NN=C(c2cc(C)n(CCOC)c2C)CS1,9%,i,-23%,i,8%,i
CCCCN1CC(c2nc3ccccc3n2CCCCOc2cc(C)cc(C)c2)CC1=O (centres undefined),.,?,?,i,.,i
NC(=O)c1ncn([C@@H]2O[C@H](CO)[C@@H](O)[C@@H]2O)n1,.,.,44%,.,.,.
Cc1ccccc1-n1ncc2c(SCC(=O)N3c4ccccc4CC3C)ncnc21 (centres undefined),?,i,-11%,i,?,9.2µM*
COc1cc(C(=O)OCc2cc(=O)n3nc(C(C)C)sc3n2)cc(OC)c1OC,.,i,-4%,i,.,i
CCN(N=O)c1ccc(C=C2C=Cc3ccccc32)cc1,7%,i,59%,i,11%,21µM*
COc1cc(OC)c(OC)cc1/C=C/c1nc2cc3ccccc3cc2c(=O)n1-c1ccccc1Br,.,.,.,i,.,i
CC(C)N1C[C@@H](Sc2ccccn2)C[C@H]1C(=O)Nc1ccc2c(c1)Nc1ccccc1CC2,.,i,.,.,.,.
COc1ccccc1-c1ccc(Nc2cccc(C(C)=O)c2)nn1,-2%,i,33%,i,-25%,13µM*
O=C(NCc1nc2ccccc2[nH]1)c1cccc(Cl)c1,.,i,7%,i,.,i
CC(C)NS(=O)(=O)c1cc(C(F)(F)F)ccc1/C=C/C(=O)O,.,.,.,i,.,i
Cn1c(CCNC(=O)c2ccco2)nc2cc(NC(=O)COc3ccc(Cl)cc3)ccc21,.,.,.,i,.,i
S=C(Nc1ccc(Cl)cc1)c1nc2ccccc2[nH]1,?,?,26%,?,?,5.2µM*
CCCCOc1ccc(NC2=NC3(CCCC3)N=C(N)N2)cc1,?,i,?,7.3µM*,?,i
Cc1ccc2nc(SCc3ccc([N+](=O)[O-])cc3)[nH]c2c1,?,i,?,?,?,16µM*
CCCCC(CC)C(=O)Nc1ncc([N+](=O)[O-])s1 (centres undefined),?,?,?,?,18µM*,?
CC1=NN(c2nc(C)cc(C)n2)C(=O)C1CCC(C)C (centres undefined),7.9µM*,i,0%,i,10µM*,i
SMILES,HT1080NT lethal,S2 tox,ATXN2 expr inh,KB-3-1 tox,HT1080 IDH1KD tx,KB-V1 cytotox
O=C(c1ccc(OC2CCN(Cc3ccc(C(F)(F)F)cc3)CC2)cc1)N1CCCCC1,13%,i,-16%,i,16%,i
CC(C)C(=O)N(c1ccc2oc(=O)sc2c1)S(=O)(=O)c1cccs1,-28%,i,-25%,i,-27%,i
Cc1ccc(NC(=O)C2C3C=CC4(O3)C2C(=O)N(CCCN2CCOCC2)C4C(=O)NC2CCCCC2)cc1Cl (centres undefined),2%,i,-1%,?,-1%,i
C(=N\n1cnnc1)/c1cn(Cc2ccccc2)c2ccccc12,-30%,i,-16%,i,?,15µM*
CCc1ccc(CNC(=O)CCCN2C(=O)CCn3nc(-c4cccn4C)cc32)cc1,.,?,-14%,i,.,i
NC(=O)c1ncn([C@@H]2O[C@H](CO)[C@@H](O)[C@@H]2O)c1N,.,.,-14%,.,.,.
CCOc1ccccc1C1C2CCCCC2(O)CCN1C(=O)c1cccs1 (centres undefined),2%,i,14%,i,-2%,23µM*
Cc1cc(N2CCN(C(C(=O)NC3CCCC3)C(C)C)CC2)c2ccccc2n1 (centres undefined),-15%,.,.,i,-1%,?
O=C(Nc1ccc2c(c1)OCCO2)c1cccc(S(=O)(=O)N2CCCCC2)c1,-3%,i,-5%,i,-11%,16µM*
O=C(CS(=O)(=O)c1ccccc1)Nc1ccc(Br)cn1,-5%,i,15%,i,-3%,16µM*
N#CC1C(=N)Cc2ccccc2-c2ccccc21 (centres undefined),12µM*,?,-23%,?,16µM*,15µM*
CCc1nc(SCC(=O)N2c3ccccc3CC2C)c2c(C)c(C)sc2n1 (centres undefined),6.3µM*,i,?,i,?,i
Cc1ccc2[nH]c(C(=O)N/N=C/c3ccccc3O)c(C)c2c1,?,i,.,?,2.6µM*,i
O=C(Cc1ccc(-n2cccc2)cc1)NCc1cccs1,2.3µM*,i,-15%,1.6µM*,2.6µM*,1.2µM*
O=C(CCl)N(Cc1cc(=O)[nH]c2ccccc12)c1ccccc1,-14%,?,.,i,?,i
O=c1c(-c2cc(-c3ccccc3)nc3c2COc2ccc(Cl)cc2-3)coc2ccccc12,.,i,-7%,i,.,?
COc1cc2c(cc1OC)n(CC(=O)Nc1ccc(C)cc1C)c(=O)n1nc(-c3ccccc3)nc21,.,i,3%,i,.,i
COc1ccc(CN2CCC(N(CCc3ccccc3)Cc3ccccc3)CC2)c(OC)c1,?,?,?,?,?,13µM*
Cc1ccc(C(=O)Nc2ccc(CN3CCN(C)CC3)c(C(F)(F)F)c2)cc1C#Cc1cnc2cccnn12,.,.,19µM*,.,.,.

# Screens from PubChem.
